# According to PubChem BioAssay AID2163 (National Center for Advancing Translational Sciences (NCATS), 2009):
# This is one part of the list. The source made the active and inactive calls.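 Rule for the calls: active = compounds that slowed 12-hLO product formation enough to yield a measured IC50 potency; inactive = the rest.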
# Target: Polyunsaturated fatty acid lipoxygenase ALOX12 (Homo sapiens) (UniProt P18054)
# Test: Cuvette-Based Assay for Inhibitors of 12-hLO (12-human lipoxygenase): 8HQ Series - Round 1
# Settings: purified 12-hLO, cuvette UV 234 nm product formation
# Method: Assay Provider: Holman, T.R., University of California, Santa Cruz Screening Center PI: Austin, Christopher P. Screening Center: NIH Chemical Genomics Center The enzyme activity of 12-hLO was determined by a direct measurement of product formation by monitoring the absorbance at 234 nm in a 2 mL cuvette. IC50 values of inhibitors were obtained by measuring the enzymatic rate at a variety of concentrations (Carroll et al, Segraves et al).
# For control experiments, 2 mL of substrate buffer (10 uM arachidonic acid / 25 mM HEPES / 0.01% (v/v) Triton X-100, pH 8.0) was aliquoted in a cuvette with a magnetic stir bar. After equilibrium was ensured, an aliquot of inhibitor solvent was added (DMSO), and equilibrium was once again assured. The reaction was started by adding enzyme to the cuvette and the reaction was followed until completed. The inhibition experiments were performed as above, except the actual inhibitory compound was added instead of vehicle. To achieve an IC50, typically 5 concentrations of the inhibitor were studied. If the inhibitor concentration was constant, then five different reaction volumes were used. […] 3; No change in absorbance ensured. […] 5; No change in absorbance ensured. […]
# Polyunsaturated fatty acid lipoxygenase ALOX12 (Homo sapiens), sequence (P18054 whole entry, looked up): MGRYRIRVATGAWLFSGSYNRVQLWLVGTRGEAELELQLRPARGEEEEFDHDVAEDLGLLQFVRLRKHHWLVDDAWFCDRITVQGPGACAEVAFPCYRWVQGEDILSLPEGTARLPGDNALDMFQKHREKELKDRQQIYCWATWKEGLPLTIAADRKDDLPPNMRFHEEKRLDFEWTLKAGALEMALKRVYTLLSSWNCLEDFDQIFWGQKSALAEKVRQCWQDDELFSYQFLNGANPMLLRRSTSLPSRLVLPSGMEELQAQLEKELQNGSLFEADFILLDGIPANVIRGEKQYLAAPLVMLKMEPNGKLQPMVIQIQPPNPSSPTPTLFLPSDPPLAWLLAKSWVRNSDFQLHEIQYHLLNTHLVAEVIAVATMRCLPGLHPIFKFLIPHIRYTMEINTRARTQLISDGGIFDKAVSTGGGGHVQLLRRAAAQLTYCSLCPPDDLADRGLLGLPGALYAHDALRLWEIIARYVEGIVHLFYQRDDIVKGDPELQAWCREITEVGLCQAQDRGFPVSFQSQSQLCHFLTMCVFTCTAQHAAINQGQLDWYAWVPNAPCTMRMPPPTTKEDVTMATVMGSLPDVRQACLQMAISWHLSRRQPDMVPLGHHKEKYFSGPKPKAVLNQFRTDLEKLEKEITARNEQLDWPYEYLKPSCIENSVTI
row,Structure (SMILES),Potency
1,CC(=O)NC(c1cccs1)c1cc(Cl)c2cccnc2c1O (stereo unspecified),1 µM (active)
